{"source": "PubChem BioAssay AID1445", "about": "(SRMLSC, 2008)", "note": "About 910 (0.41%) of roughly 220,000 compounds were called active. Only a selection was taken, and actives are over-represented in it overall. Entries with a potency or affinity are not part of this list. Unmarked numbers belong to inactive results.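 Rule for the calls: active = primary inhibition above the hit cutoff, then over 50% inhibition at one or more dose response concentrations (cut at about 23% in these data, passing the limit was not always enough); inconclusive = conflicting primary data, or primary hits not chosen for dose response; inactive = low primary inhibition, or under 50% at every dose.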"}
{"target": "Aminopeptidase N (Plasmodium falciparum (isolate 3D7)) (UniProt O96935)", "sequence (O96935 whole entry, looked up)": "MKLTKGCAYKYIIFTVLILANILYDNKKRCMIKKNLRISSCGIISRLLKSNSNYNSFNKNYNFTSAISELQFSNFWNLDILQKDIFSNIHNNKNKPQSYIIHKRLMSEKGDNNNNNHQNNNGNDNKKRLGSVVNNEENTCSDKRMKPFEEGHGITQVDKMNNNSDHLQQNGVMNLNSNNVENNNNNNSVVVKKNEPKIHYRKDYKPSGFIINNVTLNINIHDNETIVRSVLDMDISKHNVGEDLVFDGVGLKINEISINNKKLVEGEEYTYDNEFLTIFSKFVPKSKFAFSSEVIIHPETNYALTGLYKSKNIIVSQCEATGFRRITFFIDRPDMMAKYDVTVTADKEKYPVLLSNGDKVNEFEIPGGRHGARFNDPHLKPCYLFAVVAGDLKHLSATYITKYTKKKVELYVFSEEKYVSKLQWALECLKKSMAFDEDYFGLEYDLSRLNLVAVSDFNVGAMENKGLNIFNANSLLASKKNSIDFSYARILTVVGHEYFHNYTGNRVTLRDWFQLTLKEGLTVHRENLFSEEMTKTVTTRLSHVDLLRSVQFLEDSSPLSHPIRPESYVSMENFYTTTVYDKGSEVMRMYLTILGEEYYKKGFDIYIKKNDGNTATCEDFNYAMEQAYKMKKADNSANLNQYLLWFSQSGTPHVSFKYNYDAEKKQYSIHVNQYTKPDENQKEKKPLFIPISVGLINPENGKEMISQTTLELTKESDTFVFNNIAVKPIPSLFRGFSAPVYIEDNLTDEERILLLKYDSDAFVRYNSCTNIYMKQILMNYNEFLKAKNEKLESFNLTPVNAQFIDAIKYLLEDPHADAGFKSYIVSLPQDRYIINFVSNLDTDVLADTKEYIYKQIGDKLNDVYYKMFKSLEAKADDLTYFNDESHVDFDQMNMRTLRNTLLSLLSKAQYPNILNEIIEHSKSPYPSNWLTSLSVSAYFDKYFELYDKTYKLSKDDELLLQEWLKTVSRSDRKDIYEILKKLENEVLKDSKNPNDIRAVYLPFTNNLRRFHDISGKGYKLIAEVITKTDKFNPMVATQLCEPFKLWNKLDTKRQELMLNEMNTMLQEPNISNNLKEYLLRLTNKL", "assay": "malaria alanyl aminopeptidase activity blockers – biochemical, fluorogenic H-Leu-NHMec substrate, 1536-well (AID 1445);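 note: plate controls were DMSO full reaction for no effect and no enzyme background for full effect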", "conditions": "recombinant M1AAP, H-Leu-NHMec fluorogenic kinetic assay; at 30 µM, hits give high values unless noted"}
{"smiles": "CCOc1ccc(C(Nc2cccnc2)c2cc(Cl)c3cccnc3c2O)cc1", "note": "(stereo not drawn)", "inhibition": "-6.83%"}
{"smiles": "CC1(C)CC(=O)c2c(oc3ccc(NS(=O)(=O)c4cccc5cccnc45)cc23)C1", "inhibition": "3.99%"}
{"smiles": "Cc1ccc(C(=O)ON=C2CCN(c3ccc([N+](=O)[O-])cc3)CC2)cc1", "inhibition": "14.4%"}
{"smiles": "COc1ccc2cc(C(=O)C3CCCN(C(=O)CSc4nnc(C)o4)C3)ccc2c1", "note": "(stereo not drawn)", "inhibition": "12.3%"}
{"smiles": "COc1ccc2cc(CN(C(=O)Nc3ccccc3)C3CCCC3)c(=O)[nH]c2c1", "inhibition": "10.9%"}
{"smiles": "O=C(O)CC/C(=N\\Nc1ccc([N+](=O)[O-])cc1)c1ccccc1", "inhibition": "7.87%"}
{"smiles": "Cc1nc(CC(=O)Nc2nc(C(C)(C)C)cs2)cs1", "inhibition": "13.3%"}
{"smiles": "Cc1c(N2C(=O)/C(=C/c3ccccc3)SC2=S)c(=O)n(-c2ccccc2)n1C", "inhibition": "13.6%"}
{"smiles": "O=C(O)c1ccc(COc2ccccc2/C=C2\\NC(=O)N(Cc3ccccc3)C2=O)cc1", "inhibition": "-0.49%"}
{"smiles": "Cc1ccc(N(C(=O)C2CCC(=O)N2)C2(C(=O)NC3CCCCC3)CCCCC2)cc1", "note": "(stereo not drawn)", "inhibition": "3.72%"}
{"smiles": "C[C@H](NC(=O)c1nc[nH]c1C(=O)N[C@@H](Cc1ccccc1)C(=O)OC(C)(C)C)c1ccccc1", "inhibition": "-12.4%"}
{"smiles": "O=C1c2ccccc2C(=O)N1Cc1nc2ccccc2o1", "inhibition": "13%"}
{"smiles": "CCOc1cc(/C=C/c2ccc3cccc([N+](=O)[O-])c3n2)cc(Cl)c1O", "inhibition": "9.51%"}
{"smiles": "Cc1cccc(C)c1-n1cccc1/C=C1\\SC(=S)N(c2cccc(C(=O)O)c2)C1=O", "inhibition": "6.85%"}
{"smiles": "COC(=O)c1ccc(CSc2nc(C(F)(F)F)c3c(c2C#N)CCC3)o1", "inhibition": "3.42%"}
{"smiles": "CCOC(=O)C(NC(=O)CC)(Nc1ccccc1OC)C(F)(F)F", "note": "(stereo not drawn)", "inhibition": "-0.34%"}
{"smiles": "CN1CCN(c2oc(/C=C/c3ccccc3)nc2C#N)CC1", "inhibition": "16.3%"}
{"smiles": "O=C(N/N=C/c1ccc(-c2ccc([N+](=O)[O-])cc2)o1)C(O)c1ccccc1", "note": "(stereo not drawn)", "inhibition": "18.2%"}
{"smiles": "COc1cc(O)c(C(CCN2CCCC(C)C2)c2ccc(N(C)C)cc2)c(OC)c1", "note": "(stereo not drawn)", "inhibition": "12.5%"}
{"smiles": "COc1cc(NC(=O)Cc2cccs2)ccc1-n1cnnn1", "inhibition": "4.02%"}
{"smiles": "Cn1c(N)c(C(=O)COC(=O)C2=COCCO2)c(=O)n(C)c1=O", "inhibition": "3.8%"}
{"smiles": "C[N+]1(CCCOC(=O)C2(c3ccccc3)CCCC2)CCOCC1", "inhibition": "12.4%"}
{"smiles": "CCn1c(SCC(=O)NCC2CCCO2)nnc1-c1ccccc1", "note": "(stereo not drawn)", "inhibition": "1.77%"}
{"smiles": "CCCCC1(C)OC(=O)C(=Cc2ccc(-c3ccc(Cl)c(C(=O)O)c3)o2)C(=O)O1", "note": "(stereo not drawn)", "inhibition": "9.08%"}
{"smiles": "CCSc1nc(-c2ccccc2)c(C#N)c(=O)[nH]1", "inhibition": "-8.26%"}
{"smiles": "N#Cc1nc(-c2ccco2)oc1NCCCN1CCOCC1", "inhibition": "6.97%"}
{"smiles": "Cc1ccccc1CS(=O)(=O)c1cn(CC(=O)N2CCC(C)CC2)c2ccccc12", "inhibition": "9.75%"}
{"smiles": "COc1ccc(C(=O)/C(C#N)=N/Nc2ccc([N+](=O)[O-])cc2)cc1", "inhibition": "3.64%"}
{"smiles": "CC(=O)Cc1nsc(NC(=O)c2ccc(Br)o2)n1", "inhibition": "0.84%"}
{"smiles": "COc1ccc(N=CC2=C(O)CC(C)(C)CC2=O)cc1", "inhibition": "13.6%"}
{"smiles": "CCCCN1CNC(=S)N(c2ccccc2OCC)C1", "inhibition": "1.13%"}
{"smiles": "COC(=O)/C=C/c1ccsc1NC(C)=O", "inhibition": "7.35%"}
{"smiles": "CC(=O)Nc1ccc(/C(C)=N/NC(=O)c2ccc(F)cc2)cc1", "inhibition": "7.12%"}
{"smiles": "Cc1ccc(SCC(=O)Nc2ccccc2C(=O)O)cc1", "inhibition": "-0.6%"}
{"smiles": "COc1ccc(C(=O)/C=C/Nc2cc(C)on2)cc1", "inhibition": "8.8%"}
{"smiles": "CCc1cc(=O)oc2cc(C)c(CN3CCCC(C)C3)c(O)c12", "note": "(stereo not drawn)", "inhibition": "2.92%"}
{"smiles": "NNC(=O)c1ccc2c(c1)S(=O)(=O)NNC2=O", "inhibition": "8%"}
{"smiles": "Cc1ccc(C2=NN(C(=O)CCCC(=O)O)C(c3ccco3)C2)cc1", "note": "(stereo not drawn)", "inhibition": "7.5%"}
{"smiles": "CCCc1cc(=O)[nH]c(Nc2cc(OC)ccc2OC)n1", "inhibition": "-0.31%"}
{"smiles": "C=CCOc1ccc(C2c3c(oc4ccccc4c3=O)C(=O)N2CCCN2CCOCC2)cc1", "note": "(stereo not drawn)", "inhibition": "24.2% (active)"}
{"smiles": "O=C1CN2C(=Nc3ccc(Cl)cc3C2c2ccccc2)CN1", "note": "(stereo not drawn)", "inhibition": "27.9% (active)"}
{"smiles": "Brc1c(CSc2nncn2-c2ccccc2)nc2ncccn12", "inhibition": "9.69%"}
{"smiles": "N#Cc1c(NC(=O)CCN2C(=O)c3ccccc3C2=O)oc(-c2ccccc2)c1-c1ccccc1", "inhibition": "5.82%"}
{"smiles": "COn1c(SCc2cccnc2)nc2ccccc2c1=O", "inhibition": "-0.13%"}
{"smiles": "Cc1ccc(NC(=O)NCc2ccc3c(c2)OCO3)cc1C", "inhibition": "0.33%"}
{"smiles": "CC(CN1CCCC1)C(=O)NN", "note": "(stereo not drawn)", "inhibition": "-2.99%"}
{"smiles": "Cc1ccc(C)c(N2CCN(C(=O)c3ccc(CSc4nc5ccncc5[nH]4)cc3)CC2)c1", "inhibition": "-6.94%"}
{"smiles": "O=C1OC(/C(=C\\Nc2ccccc2)[N+](=O)[O-])c2ccccc21", "note": "(stereo not drawn)", "inhibition": "7.21%"}
{"smiles": "CCOC(=O)c1[nH]c2c(c1C)C(=O)CC(c1ccco1)C2", "note": "(stereo not drawn)", "inhibition": "15.3%"}
{"smiles": "NS(=O)(=O)c1ccc(CCNC(=O)c2ccc(Cn3c(=O)[nH]c4ccccc4c3=O)cc2)cc1", "inhibition": "4.04%"}
{"smiles": "Cc1ccc(CNC(=O)C2CCCN(S(=O)(=O)c3cccnc3)C2)cc1", "note": "(stereo not drawn)", "inhibition": "13%"}
{"smiles": "O=C1Nc2ccc(F)cc2C12Nc1ccccc1-c1nnc(SCc3ccccc3Cl)nc1O2", "note": "(stereo not drawn)", "inhibition": "14.4%"}
{"smiles": "Cc1ccc(Nc2cc(-n3nc(C)cc3C)ncn2)c(C)c1", "inhibition": "-27.3%"}
{"smiles": "COc1ccc(/C=C/C(=O)NCCSCc2ccco2)cc1", "inhibition": "8.04%"}
{"smiles": "COc1ccc(-c2nnn(CC(=O)N(CC(=O)NCCC(C)C)Cc3cccs3)n2)cc1OC", "inhibition": "13.8%"}
{"smiles": "CCOc1cc(/C=C(/C#N)c2ccc(F)cc2)ccc1OCc1ccc(C(=O)O)o1", "inhibition": "17.8%"}
{"smiles": "COc1ccc(C(=O)NC2CCN(C(=S)NCc3ccco3)CC2)cc1", "inhibition": "4.73%"}
{"smiles": "CC(NC(=O)CN(C1CCCCC1)S(C)(=O)=O)c1ccccc1", "note": "(stereo not drawn)", "inhibition": "2.9%"}
{"smiles": "COc1ccc(/C=C2\\SC(=O)N(CCC(=O)Nc3ccccc3)C2=O)cc1OC", "inhibition": "7.25%"}
{"smiles": "Cc1nc2sc3c(c2c(=O)n1/N=C/c1cccnc1)CCCC3", "inhibition": "2.58%"}
{"smiles": "Cc1cc(Cl)c2ccc(Cl)cc2n1", "inhibition": "0.44%"}
{"smiles": "CCOc1cccc(OCCOCCn2cnc3ccccc3c2=O)c1", "inhibition": "0.65%"}
{"smiles": "Cc1nn(-c2ccccc2)c(N)c1C1(O)C(=O)N(C)c2ccccc21", "note": "(stereo not drawn)", "inhibition": "1.69%"}
{"smiles": "COc1cc(S(=O)(=O)NCc2cccnc2)c(OC)cc1Br", "inhibition": "-4.04%"}
{"smiles": "COc1cc(C2C(C#N)=C(N)Oc3n[nH]c(-c4cccnc4)c32)cc(Br)c1O", "note": "(stereo not drawn)", "inhibition": "17.3%"}
{"smiles": "O=c1[nH]c2ccc(Cl)cc2c(-c2ccccc2)c1SC(=S)N1CCOCC1", "inhibition": "44%"}
{"smiles": "Cc1ccccc1Cn1ccc(NC(=O)c2onc(C)c2Cl)n1", "inhibition": "2.73%"}
{"smiles": "COc1ccc(OC)c(S(=O)(=O)N2CCC(C(=O)NCc3ccccc3OC)CC2)c1", "inhibition": "3.04%"}
{"smiles": "C/C(CC(=O)Nc1cccc(C(F)(F)F)c1)=N/NC(=O)C(=O)NCCO", "inhibition": "8.99%"}
{"smiles": "CC(C)CCNC(=O)CN(Cc1ccc2c(c1)OCO2)C(=O)Cn1nnc(-c2cccs2)n1", "inhibition": "24.4% (active)"}
{"smiles": "O=C(CSc1nnc(-c2ccccc2)n1Cc1ccccc1)NNC(=O)c1ccccc1O", "inhibition": "16.1%"}
{"smiles": "Cc1ccc(N2C(=O)c3ccc(C(=O)O)cc3C2=O)c(C)c1", "inhibition": "-3.18%"}
{"smiles": "CCC1=NN2C(=N)/C(=C/c3cc(C)n(Cc4ccccc4)c3C)C(=O)N=C2S1", "inhibition": "1.28%"}
{"smiles": "COc1ccc(OC)c(C2=NOC(C(=O)Nc3cccnc3)C2)c1", "note": "(stereo not drawn)", "inhibition": "7.85%"}
{"smiles": "Cc1ccc(S(=O)(=O)Nc2nc3ccccc3nc2NCc2ccco2)cc1C", "inhibition": "25.4% (active)"}
{"smiles": "CC1=CN2C(=N)/C(=C/c3ccco3)C(=O)N=C2S1", "inhibition": "11%"}
{"smiles": "CCOc1cc(/C=C2\\SC(=S)N(Nc3ccccc3)C2=O)ccc1O", "inhibition": "14.7%"}
{"smiles": "COc1ccccc1NC(=O)CN1CCN(C(=O)c2ccco2)CC1", "inhibition": "1.53%"}
{"smiles": "O=[N+]([O-])c1ccc(-c2ccc(/C=N/c3c(-c4ccco4)nc4ccccn34)o2)cc1", "inhibition": "27.6% (active)"}
{"smiles": "COc1ccc(Cc2nnc(SCC(=O)NC3CCCCC3)n2C)cc1", "inhibition": "24.3% (active)"}
{"smiles": "Cc1ccc(NC(=O)CCc2c(C)nc3ncnn3c2C)cc1", "inhibition": "0.77%"}
{"smiles": "CCNC(=S)NNC(=O)c1ccncc1", "inhibition": "0.26%"}
{"smiles": "CCC1=NN2C(=N)/C(=C\\c3cccn3-c3c(C)cccc3C)C(=O)N=C2S1", "inhibition": "13.2%"}
{"smiles": "Cc1nc2ccc(Cl)cc2nc1C", "inhibition": "5.55%"}
{"smiles": "Cn1c(SCC(=O)c2ccc(F)cc2)nnc1-c1cnccn1", "inhibition": "-2.54%"}
{"smiles": "CCn1c(Cc2ccc(OC)cc2)nnc1SCC(=O)NC1CCCCC1", "inhibition": "5.01%"}
{"smiles": "C/C(=N/NC(=O)CN1CCN(S(=O)(=O)c2ccc(Br)cc2)CC1)c1ccco1", "inhibition": "3.47%"}
{"smiles": "O=C(CSc1nnc(-c2ccc(Cl)cc2)n1Cc1ccco1)Nc1ccc2c(c1)OCCO2", "inhibition": "6.61%"}
